Many of the other results were omitted from the sample, so the strongest signals are more common in it than they were.

Test in all cases: glycan array binding signal (z-score within array); higher = stronger binding
Common to all, as to conditions: glycan notation: IUPAC condensed, linker removed

For test [1], the target named is GlcNAc(b1-4)GlcNAc(b1-4)GlcNAc(b1-4)GlcNAc(b1-4)GlcNAc. A digest of the protocol: (§1)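 The Consortium for Functional Glycomics database supplied 3228 glycan arrays, of which those lacking an available protein sequence were dropped. The binding signal, a within-array Z-score, was averaged across arrays of the same protein sequence and across linkers. Negative scores can be read as non-binding.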

Test [2] addresses GlcNAc(b1-4)GlcNAc(b1-4)GlcNAc(b1-4)GlcNAc(b1-4)GlcNAc(b1-4)GlcNAc. The gist of the method:
as §1

Test [3] addresses Kdn(a2-3)Gal(b1-4)[Fuc(a1-3)]GlcNAc. A digest of the protocol:
as §1

The target in test [4] is Neu5Ac(a2-3)Gal(b1-3)GlcNAc(b1-2)Man(a1-3)[GlcNAc(b1-4)][Neu5Ac(a2-3)Gal(b1-3)GlcNAc(b1-2)Man(a1-6)]Man(b1-4)GlcNAc(b1-4)GlcNAc. A digest of the protocol:
as §1

Test [5] has as its target Neu5Ac(a2-3)Gal(b1-3)GlcNAc(b1-2)[Neu5Ac(a2-3)Gal(b1-3)GlcNAc(b1-4)]Man(a1-6)[Neu5Ac(a2-3)Gal(b1-3)GlcNAc(b1-2)Man(a1-3)]Man(b1-4)GlcNAc(b1-4)GlcNAc. A digest of the protocol: as §1
Test [6] deals with Neu5Ac(a2-3)Gal(b1-3)[Fuc(a1-4)]GlcNAc. A digest of the protocol:
as §1

Test [7] has as its target Neu5Ac(a2-3)Gal(b1-4)GlcNAc(b1-2)Man(a1-3)[GlcNAc(b1-4)][Neu5Ac(a2-3)Gal(b1-4)GlcNAc(b1-2)Man(a1-6)]Man(b1-4)GlcNAc(b1-4)GlcNAc. The gist of the method:
as §1

Test [8] deals with Neu5Ac(a2-3)Gal(b1-4)GlcNAc(b1-6)[Neu5Ac(a2-3)Gal(b1-3)]GalNAc. A digest of the protocol:
as §1

Test [9] has as its target Neu5Ac(a2-3)Gal(b1-4)GlcNAc6S. A digest of the protocol: as §1
The target of test [10] is Neu5Ac(a2-6)Gal(b1-4)GlcNAc(b1-2)Man(a1-3)[GlcNAc(b1-2)Man(a1-6)]Man(b1-4)GlcNAc(b1-4)GlcNAc. A digest of the protocol:
as §1

Test [11] deals with Neu5Ac(a2-6)Gal(b1-4)GlcNAc(b1-3)Gal(b1-4)GlcNAc(b1-3)GalNAc. A digest of the protocol: as §1
Test [12] addresses Neu5Ac(a2-6)Gal(b1-4)GlcNAc(b1-3)GalNAc. The gist of the method: as §1
For test [13], the target named is Neu5Ac(a2-6)GalNAc(b1-4)GlcNAc. A digest of the protocol:
as §1

The target in test [14] is Neu5Ac(a2-6)GlcNAc(b1-4)GlcNAc(b1-4)GlcNAc. The gist of the method: as §1
In test [15] the target is Neu5Ac(b2-6)GalNAc. The gist of the method:
as §1

For test [16], the target named is Neu5Gc(a2-3)Gal(b1-3)GlcNAc. A digest of the protocol: as §1
Test [17] deals with Neu5Gc(a2-8)Neu5Gc(a2-6)Gal(b1-4)GlcNAc. The gist of the method: as §1

B1: Mg1lysM (Mycosphaerella graminicola) (protein)
chain: QRNPITITPQFDCGATNSQQYVARSGDTLTKIAQEIYHDVVGVCDIARANNLADPNRIDAGTPYTIPINCQTYDRNSCL
As to B1, the “glycan array binding signal (z-score)” value is 11.9 in test [1]; 7.47 in [2]; -0.081 in test [3]; -0.076 in test [4]; 0.149 in test [5]; -0.096 in [6]. The “glycan array binding signal (z-score)” value in [7] is -0.076; in test [8] it was -0.062; in test [9] it was -0.075; in test [10], -0.054; in test [11] it was -0.091; in [12], -0.076. The “glycan array binding signal (z-score)” value was 0.004 in [13]; 4.06 in [14]; -0.076 in test [15]; -0.04 in [16]; -0.072 in test [17].

Source of the values: the supplement of paper PMC8728848.
